# Measurements taken from the supplement of paper PMC6992640.
# System: HCI01 (cells of a triple-negative basal-like breast cancer xenograft)
# Experiment: cell viability of combination (% of vehicle); higher = less cytotoxic
# Details: 1 µM; 72 h; partner dose: 10 nM
# Procedure: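 PDX cells were treated for 72 h with each drug at 1 µM plus carfilzomib (10 nM; 100 nM for WHIM2). Luciferase viability is expressed as percent of vehicle.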
row,Compound,cell viability of combination
1,CNCCCC12CCC(c3ccccc31)c1ccccc12.Cl [Maprotiline HCl] + CC(C)C[C@H](NC(=O)[C@H](CCc1ccccc1)NC(=O)CN1CCOCC1)C(=O)N[C@@H](Cc1ccccc1)C(=O)N[C@@H](CC(C)C)C(=O)[C@@]1(C)CO1 [Carfilzomib],76.5
2,C#Cc1cccc(Nc2ncnc3cc(OCCOC)c(OCCOC)cc23)c1.Cl [Erlotinib Hydrochloride] + CC(C)C[C@H](NC(=O)[C@H](CCc1ccccc1)NC(=O)CN1CCOCC1)C(=O)N[C@@H](Cc1ccccc1)C(=O)N[C@@H](CC(C)C)C(=O)[C@@]1(C)CO1 [Carfilzomib],62.6
3,CCOc1cc2ncc(C#N)c(Nc3ccc(OCc4ccccn4)c(Cl)c3)c2cc1NC(=O)C=CCN(C)C [Neratinib (HKI-272)] + CC(C)C[C@H](NC(=O)[C@H](CCc1ccccc1)NC(=O)CN1CCOCC1)C(=O)N[C@@H](Cc1ccccc1)C(=O)N[C@@H](CC(C)C)C(=O)[C@@]1(C)CO1 [Carfilzomib],87.8
4,Cc1cc(Nc2ncc(Cl)c(Nc3ccccc3S(=O)(=O)C(C)C)n2)c(OC(C)C)cc1C1CCNCC1 + CC(C)C[C@H](NC(=O)[C@H](CCc1ccccc1)NC(=O)CN1CCOCC1)C(=O)N[C@@H](Cc1ccccc1)C(=O)N[C@@H](CC(C)C)C(=O)[C@@]1(C)CO1 [Carfilzomib],81.5
5,CCCCc1oc2ccc(NS(C)(=O)=O)cc2c1C(=O)c1ccc(OCCCN(CCCC)CCCC)cc1 [Dronedarone] + CC(C)C[C@H](NC(=O)[C@H](CCc1ccccc1)NC(=O)CN1CCOCC1)C(=O)N[C@@H](Cc1ccccc1)C(=O)N[C@@H](CC(C)C)C(=O)[C@@]1(C)CO1 [Carfilzomib],76.1
6,Clc1ccc(C(Cn2ccnc2)OCc2ccsc2Cl)c(Cl)c1 (stereo not given) [Tioconazole] + CC(C)C[C@H](NC(=O)[C@H](CCc1ccccc1)NC(=O)CN1CCOCC1)C(=O)N[C@@H](Cc1ccccc1)C(=O)N[C@@H](CC(C)C)C(=O)[C@@]1(C)CO1 [Carfilzomib],88.4
7,CCCCCCCCc1ccc(CCC(N)(CO)CO)cc1.Cl [Fingolimod (FTY720)] + CC(C)C[C@H](NC(=O)[C@H](CCc1ccccc1)NC(=O)CN1CCOCC1)C(=O)N[C@@H](Cc1ccccc1)C(=O)N[C@@H](CC(C)C)C(=O)[C@@]1(C)CO1 [Carfilzomib],77.3
8,CN1CCN(CCCN2c3ccccc3Sc3ccc(C(F)(F)F)cc32)CC1.Cl.Cl [Trifluoperazine 2HCl] + CC(C)C[C@H](NC(=O)[C@H](CCc1ccccc1)NC(=O)CN1CCOCC1)C(=O)N[C@@H](Cc1ccccc1)C(=O)N[C@@H](CC(C)C)C(=O)[C@@]1(C)CO1 [Carfilzomib],76.2
9,CCc1c(Cl)c(O)c(Cl)c(O)c1C(=O)OC1C(C)OC(OCC2=CC=CCC(O)C(C)=CC(CC)C(OC3OC(C)(C)C(OC(=O)C(C)C)C(O)C3O)C(C)=CC(C)=CCC(C(C)O)OC2=O)C(OC)C1O (stereo not given) [Fidaxomicin] + CC(C)C[C@H](NC(=O)[C@H](CCc1ccccc1)NC(=O)CN1CCOCC1)C(=O)N[C@@H](Cc1ccccc1)C(=O)N[C@@H](CC(C)C)C(=O)[C@@]1(C)CO1 [Carfilzomib],92.5
10,CC1(COc2ccc3c(c2)ncn3-c2ccc3cccc(N4CCC(N)CC4)c3n2)COC1 + CC(C)C[C@H](NC(=O)[C@H](CCc1ccccc1)NC(=O)CN1CCOCC1)C(=O)N[C@@H](Cc1ccccc1)C(=O)N[C@@H](CC(C)C)C(=O)[C@@]1(C)CO1 [Carfilzomib],102
